# Experiments:
# Assay in all cases: PBM binding z-score (relative to random genomic background probes); higher = stronger binding; sequences stand for … in GC…GCGATTGACAGCGTAGAATGAAGG
# [1] = tested on: FXR:RXRa (NR concentration 270 nM, RXRa partner concentration 90 nM)
# Outline: (§1)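 Scanned fluorescence from custom Agilent 4×180K protein-binding microarrays was regression-normalized. Binding z-scores use random background probes as reference. Ligand-free nuclear receptor dimers were incubated on the arrays for 1 h and detected with antibodies against each partner (one per run).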
# [2] = tested on: LXRa:RXRa (NR concentration 270 nM, RXRa partner concentration 90 nM)
# Outline: as §1
# [3] = tested on: LXRa homodimer (NR concentration 270 nM)
# Outline: as §1
# [4] = tested on: LXRb:RXRa (NR concentration 270 nM, RXRa partner concentration 90 nM)
# Outline: as §1
# [5] = tested on: LXRb homodimer (NR concentration 270 nM)
# Outline: as §1
# [6] = tested on: PPARa:RXRa (NR concentration 270 nM, RXRa partner concentration 90 nM)
# Outline: as §1
# [7] = tested on: PPARg:RXRa (NR concentration 180 nM, RXRa partner concentration 90 nM)
# Outline: as §1
# [8] = tested on: PPARg:RXRa 270nM:90nM, anti-RXR (NR concentration 270 nM, RXRa partner concentration 90 nM)
# Outline: as §1
# [9] = tested on: PPARg:RXRa 30nM:10nM, anti-RXR (NR concentration 30 nM, RXRa partner concentration 10 nM)
# Outline: as §1
# [10] = tested on: PPARg:RXRa 90nM:30nM, anti-RXR (NR concentration 90 nM, RXRa partner concentration 30 nM)
# Outline: as §1
# [11] = tested on: PPARg:RXRa DBDmut IVT, anti-RXR (DBD mutation: RXRa K156A/R161A, NR concentration 270 nM, RXRa partner concentration 90 nM)
# Outline: as §1
# [12] = tested on: PPARg:RXRa IVT, anti-PPARg (NR concentration 270 nM, RXRa partner concentration 90 nM)
# Outline: as §1
# [13] = tested on: PPARg DBDmut:RXRa IVT, anti-PPARg (DBD mutation: PPARg1 K132A/R137A, NR concentration 270 nM, RXRa partner concentration 90 nM)
# Outline: as §1
# [14] = tested on: PPARg DBDmut IVT, anti-PPARg (DBD mutation: PPARg1 K132A/R137A, NR concentration 270 nM)
# Outline: as §1
# [15] = tested on: PPARg homodimer (NR concentration 180 nM)
# Outline: as §1
# [16] = tested on: PXR:RXRa (NR concentration 270 nM, RXRa partner concentration 90 nM)
# Outline: as §1
# [17] = tested on: PXR homodimer (NR concentration 270 nM)
# Outline: as §1
# [18] = tested on: RARa:RXR (NR concentration 270 nM, RXRa partner concentration 90 nM)
# Outline: as §1
# [19] = tested on: RARa homodimer (NR concentration 270 nM)
# Outline: as §1
# [20] = tested on: RARb:RXRa (NR concentration 270 nM, RXRa partner concentration 90 nM)
# Outline: as §1
Sequence,PBM binding z-score [1],PBM binding z-score [2],PBM binding z-score [3],PBM binding z-score [4],PBM binding z-score [5],PBM binding z-score [6],PBM binding z-score [7],PBM binding z-score [8],PBM binding z-score [9],PBM binding z-score [10],PBM binding z-score [11],PBM binding z-score [12],PBM binding z-score [13],PBM binding z-score [14],PBM binding z-score [15],PBM binding z-score [16],PBM binding z-score [17],PBM binding z-score [18],PBM binding z-score [19],PBM binding z-score [20]
GCATATAGGTAATACAAGGTGAATGTCCGATTGT,1.08,1.54,0.343,0.292,-0.289,1.08,1.37,1.14,0.382,0.743,4.28,3.39,1.78,0.61,0.903,0.286,0.012,0.602,0.84,0.305
CCAGACAGGTGAGAACGTAACTCAGCCTCGATTA,-0.0139,-0.0409,0.178,0.22,-0.463,0.136,0.444,-0.545,-0.231,-0.422,0.85,0.49,0.0295,-0.354,0.692,-0.267,0.209,-0.0422,0.428,0.192
AGAATGAGGGCACGCTGAGTTGATAGCAGAGTAG,1.27,1.11,-0.448,0.487,-0.735,2.7,2.69,2.62,0.921,1.87,5.59,4.73,1.66,0.551,0.535,1.48,0.452,1.18,-0.371,2.62
CGTCCAAGGTCAATCCTAGGTCAGTGAAAGCATT,7.14,5.85,3.44,4.8,1.43,5.47,4.38,4.75,1.43,3.63,3.45,4.04,0.153,0.742,6.19,5.13,0.983,6.44,1.8,5.33
AGAATAAGGTTAAGATCAGGGAAACAGAATACAT,2.47,2.22,0.239,2.09,0.458,3.06,1.75,1.62,0.741,1.19,1.89,1.76,1.42,1.21,1.6,1.18,0.822,1.93,1.11,2.46
TTACCAAGGTGAGATGAGGTCGTTGATCCAACTC,1.78,1.68,-0.0824,1.1,-0.44,2.03,0.772,1.32,0.775,1.01,1.15,2.16,-0.0123,0.496,0.827,5.21,0.58,2.44,0.0224,1.83
ATAGGTAGGTTACATCCGGGTCATTCAGGCTATG,2.31,4.03,1.3,2.53,0.566,3.17,2.36,2.74,0.814,1.92,3.73,3.91,0.843,0.221,1.99,3.53,3.04,3.51,1.15,2.39
GCTAGTTGGTCAGTAAAAGATCACACACCGGTCG,-0.109,-0.07,0.00819,-0.18,-0.212,-0.194,0.637,-0.0816,-0.233,-0.12,0.304,0.185,-0.527,0.421,0.2,-0.208,-0.161,0.0692,0.555,0.45
TCTGTTAGTTGATTAGGGCAACCGAAACAGCGGA,0.614,0.576,0.141,0.571,1.9,0.523,0.000964,1.9,3.28,2.74,1.71,1.89,1.51,1.52,1.09,0.57,0.354,0.456,0.969,1.19
